Measured values: PubChem BioAssay (NCI)
Where “and” joins values, the source holds several entries; their conditions need not be identical. Equal entries are not always repeated. About 79,000 compounds went through this panel and 15% of them were active in at least one assay; those are over-represented in the sample as a whole. Values without a mark were called inactive. Calls of active or inactive are those of the source. Rule as the data show it: active = growth inhibition above about 70%; inactive = the rest.

Legend:
[1] = NCI Yeast Anticancer Drug Screen. Data for the rad50 strain (AID 155);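 also: 0% = growth of vehicle-only cultures of the same strain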; details: S. cerevisiae rad50 strain growth inhibition, stronger effect = higher value; at 50.0 µM unless noted
In short: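 Relative growth inhibition (compound vs vehicle) was measured in yeast with a defined repair-gene alteration.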

[2] = NCI Yeast Anticancer Drug Screen. Data for the mec2-1 strain (AID 157); details: S. cerevisiae mec2-1 strain, stronger effect = higher value; at 50.0 µM unless noted
In short: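 Readout is yeast growth inhibition, normalised to vehicle-treated controls, in the mec2-1 strain exposed to compound.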

[3] = NCI Yeast Anticancer Drug Screen. Data for the sgs1 mgt1 strain (AID 161);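 also: 0% = growth of cultures given vehicle only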; details: S. cerevisiae sgs1 mgt1 strain, stronger effect = higher value; at 50.0 µM unless noted
In short: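 Yeast cells carrying a defined DNA-repair defect were exposed to test compounds. Growth inhibition was measured relative to vehicle-treated controls.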

[4] = NCI Yeast Anticancer Drug Screen. Data for the cln2 rad14 strain (AID 165);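 also: 0% = growth equal to vehicle treated cultures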; details: S. cerevisiae cln2 rad14 strain, stronger effect = higher value; at 50.0 µM unless noted
In short: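 Relative to vehicle controls, growth inhibition of compound-treated cln2 rad14 yeast was recorded.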

[5] = NCI Yeast Anticancer Drug Screen. Data for the bub3 strain (AID 167); details: S. cerevisiae bub3 mutant strain, stronger effect = higher value; at 50.0 µM unless noted
In short: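 Screening used yeast with an engineered genetic alteration affecting cell cycle control. Compound-exposed cultures were compared with vehicle cultures, and reduced growth was taken as inhibition.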

[6] = NCI Yeast Anticancer Drug Screen. Data for the mlh1 rad18 strain (AID 175); details: S. cerevisiae mlh1 rad18 strain growth inhibition, stronger effect = higher value; at 50.0 µM unless noted
In short: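 Test agents were incubated with a yeast strain of defined genotype (DNA damage repair defect). Inhibition of growth was derived by comparison with vehicle-exposed cultures.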

Structure (SMILES)	growth inhibition [1]	growth inhibition [2]	growth inhibition [3]	growth inhibition [4]	growth inhibition [5]	growth inhibition [6]
COc1ccc(-c2oc(=O)c3ccccc3c2-c2ccccc2)cc1	7.25%	4.65%	5.35%	9.4%	2.6%	6.4%
Cc1cc2c(C(C)C)c(O)c(O)c(C=NC(C)c3ccccc3)c2c(O)c1-c1c(C)cc2c(C(C)C)c(O)c(O)c(C=NC(C)c3ccccc3)c2c1O (stereo not given)	18.2%	7.35%	15.3%	11.9%	30.9%	7.95%
O=C(c1ccccc1)c1ccc2c(c1)N=C(c1ccc(Cl)c(Cl)c1)CC(c1ccc3ccccc3c1)N2 (stereo not given)	22.2%	15.4%	-7%	-33.5%	-3.6%	16.6%
Cc1ccc(-c2c(C)c(-c3ccccc3)c(-c3ccccc3)c(C)c2-c2ccccc2)cc1C	63.3%	77.3% (active)	25.8%	82% (active)	97.5% (active)	65%
O=C1CN(c2ccccc2)C(=O)CN1NCNN1CC(=O)N(c2ccccc2)CC1=O	-27.4%	2.1%	-1.5%	4.35%	-10%	-5%
CC(=O)N1CCC(/C(C)=N/O)CC1	4.9%	-10.1%	-12.6%	-33.8%	-13.8%	0.45%
O=C1OC(c2ccccc2)Cc2ccccc21 (stereo not given)	-20.2%	-10.8%	-22.1%	4.55%	3.15%	-9.9%
O=[N+]([O-])C(c1ccccc1)C(c1ccccc1)C(c1ccccc1)[N+](=O)[O-] (stereo not given)	4.25%	6.05%	5.6%	23.2%	22.6%	10%
COc1ccc(N=N/C(=N/NC(=O)c2cc(Cl)ccc2C(=O)c2ccccc2)c2ccc(N(CCC#N)CCC#N)cc2C)cc1	3.2%	12.6%	-32.9%	12.5%	-11.9%	12.8%
CCOc1ccc(/C=C(\C(=O)c2ccccc2)S(=O)(=O)c2ccc(OC)cc2)cc1OC	17.9%	45.5%	1.2%	5.8%	29.6%	57%
COc1ccc(C(N2CCNCC2)N2CCNCC2)cc1	13.7%	6.3%	19.6%	-30.1%	-3.5%	48.3%
NC(=O)C(NCc1ccccc1)c1ccccc1 (stereo not given)	-2.65%	4.4%	1.6%	12.5%	2.6%	2.6%
C=C1OC(n2cnc3c(=N)n(O)cnc32)C2OC(C)(C)OC12 (stereo not given)	-3.6%	4.75%	13.2%	-16.4%	1.9%	-16.5%
CNc1ccc(C=C2C=CC=C2)cc1	41.2%	1.7%	48.7%	5.2%	7.4%	55.7%
COC(=O)C1NC(=O)C(N2C(=O)c3ccccc3C2=O)=CSC1(C)C (stereo not given)	-15.8%	-3.05%	1.15%	-11.6%	-48%	-7.2%
CCCCCCCCN1CCOCCOCCN(CCCCCCCC)c2nc(Cl)nc(n2)NCCOCCOCCNc2nc(Cl)nc1n2	7.8%	-16.1%	-21.8%	-9.7%	-5%	7.7%
Cc1n[nH]c(=O)n1/N=C/c1ccncc1	8.45%	6.95%	-6%	-17%	-4.35%	7%
COc1ccc2c(c1)[nH]c1c3ccc(OC)cc3oc(=O)c21	-52%	-50%	-35.5%	1.95%	-38.6%	-33.9%
O=[N+]([O-])c1cccc(SSc2cccc([N+](=O)[O-])c2)c1	0.45% and -34.8%	-16.1% and -57%	-1.8% and -61.9%	-2.95% and -12.7%	-3.1% and -35.6%	-1.3% and -65.8%
Cc1c2ccncc2c(C)c2c1[nH]c1ccc(O)cc12	16.9%	14.2%	43.9%	23.6%	19.5%	58.9%
COc1ccc(C2(OC)Oc3cc(OC)ccc3-c3nc4ccccc4nc32)cc1 (stereo not given)	23.4%	1.25%	-4.15%	11.6%	4.3%	0.4%
CCOc1cc(/C=N/NC(=O)c2ccccc2NC(=O)c2ccccc2Cl)ccc1O	11.3%	-1.9%	-7.05%	-1.8%	3.05%	-9.3%
Cc1cc(C(=O)O)c(C(=O)O)c(Cl)n1	-9.15%	-5%	0.45%	-12.9%	-16.9%	4.8%
O=c1[nH]cc(Br)c(=O)[nH]1	28.8%	19.7%	13.7%	9.3%	21.9%	37%
CSc1nc(C)cc(Nc2ccc(O)c(CN3CCCCC3)c2)n1	19.4%	-20.3%	-27.3%	10.4%	-32.6%	2.6%
